From PubChem BioAssay (NCATS)
“And” between values parts separate entries of the source, which are not always exact repeats. Identical values can stand only once. Results filed as inconclusive are left out. The source made the active and inactive calls. Unless noted, the call rests on the fitted dose curve; in most records, active means well fitted curve in the direction sought with a large enough effect; inconclusive means small, poorly fitted or top-dose-only effect, or another doubt; inactive means no such curve, though single readings can be large; an effect the other way counts as inactive or inconclusive.

Tests used:
[1] = biological target: Endonuclease 4 (Escherichia coli (strain K12)) (UniProt P0A6C1); test: Counterscreen for APE1 Inhibitors: qHTS Validation Assay for Inhibitors of Endonuclease IV (AID 1708)
Summary of the method: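 Measured as reaction progress, the fluorescence gain between first and third kinetic reads after adding 50 nM TAMRA/BHQ-2 THF duplex to 2 nM enzyme preincubated 15 min with compound; 2 mM MgCl2, pH 7.5.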

[2] = qHTS for differential inhibitors of proliferation of Plasmodium falciparum line 7G8 (AID 1815);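 further: potency means the concentration at half of the fitted maximal effect; parasite growth measured after three days of incubation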
[3] = qHTS for differential inhibitors of proliferation of Plasmodium falciparum line GB4 (AID 1816); conditions: Potency: Plasmodium falciparum GB4 proliferation inhibition;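 further: potency means the concentration at half of the fitted maximal effect; parasite growth measured after 72 h incubation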
[4] = qHTS for differential inhibitors of proliferation of Plasmodium falciparum line 3D7 (AID 1876); further: potency means the concentration at half of the fitted maximal effect
[5] = qHTS for differential inhibitors of proliferation of Plasmodium falciparum line D10 (AID 1877);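 further: potency means the concentration at half of the fitted maximal effect; parasites grown with compound for 72 h before DNA staining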
[6] = qHTS for differential inhibitors of proliferation of Plasmodium falciparum line Dd2 (AID 1882); conditions: Potency: Plasmodium falciparum Dd2 proliferation inhibition; further: potency means the concentration at half of the fitted maximal effect; nearly all actives have a fitted effect of over 65% in size
Summary of the method: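 RBC culture, 0.3% parasitemia / 2.5% Hct final; cpd added by pin tool in DMSO; 72 h, 37 C, 5% CO2; lysis buffer + SYBR Green I, o/n RT dark; FI 485/535; norm. to artemisinin 0.29 uM and DMSO.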

[7] = qHTS for differential inhibitors of proliferation of Plasmodium falciparum line W2 (AID 1883); conditions: Potency: Plasmodium falciparum W2 proliferation inhibition;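 further: potency means the concentration at half of the fitted maximal effect; parasites grown with compound for 72 h before lysis and staining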
[8] = biological target: ATP-dependent DNA helicase Q1 (Homo sapiens) (UniProt P46063); test: qHTS Validation Assay for Inhibitors of RecQ-Like Dna Helicase 1 (RECQ1) (AID 2353)
Chain of ATP-dependent DNA helicase Q1 (Homo sapiens) (P46063 whole entry, looked up): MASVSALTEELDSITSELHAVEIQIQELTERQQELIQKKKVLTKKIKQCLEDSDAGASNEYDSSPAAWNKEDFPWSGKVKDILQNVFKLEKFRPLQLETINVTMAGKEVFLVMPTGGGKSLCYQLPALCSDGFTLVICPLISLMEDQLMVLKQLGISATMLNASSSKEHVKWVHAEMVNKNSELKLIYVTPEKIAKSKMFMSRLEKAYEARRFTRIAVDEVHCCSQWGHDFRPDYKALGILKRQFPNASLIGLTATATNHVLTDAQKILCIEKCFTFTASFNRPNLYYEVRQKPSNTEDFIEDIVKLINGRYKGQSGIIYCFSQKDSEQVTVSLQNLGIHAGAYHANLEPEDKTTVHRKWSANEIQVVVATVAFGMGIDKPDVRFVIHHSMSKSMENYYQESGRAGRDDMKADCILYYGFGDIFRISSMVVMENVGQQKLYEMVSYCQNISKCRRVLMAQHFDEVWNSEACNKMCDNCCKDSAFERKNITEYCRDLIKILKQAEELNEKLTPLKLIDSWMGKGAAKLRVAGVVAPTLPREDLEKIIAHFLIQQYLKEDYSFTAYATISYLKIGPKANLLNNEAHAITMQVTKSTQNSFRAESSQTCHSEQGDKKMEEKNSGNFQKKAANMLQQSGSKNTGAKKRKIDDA
Summary of the method: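 RECQ1T1 50 nM; forked duplex (20 bp + 30-nt ss tails) 200 nM, ATP 2 mM final; pH 8.0, 2 mM MgCl2, 2.5 ug/ml poly(dI-dC); 15 min compound preincubation; discontinuous kinetic read over 2 h at RT.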

[9] = Cytometric Cell-Based qHTS for Inhibitors of the mTORC1 Signaling Pathway in MEF (Tsc2-/-, p53-/-) Cells (AID 2660);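 further: Tsc2 and p53 null MEFs carrying empty vector with compound for 24 h; percent of cells above a phospho-rpS6 to PI ratio cutoff in each well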
Summary of the method: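 Percent of cells positive for normalized phospho-S6 staining is reported, with the cutoff set from rapamycin (7.5 nM) versus DMSO wells. Tsc2-/-, p53-/- MEFs received compound for 24 hrs.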

[10] = High Content Imaging Cell-Based qHTS for Inhibitors of the mTORC1 Signaling Pathway in MEF (Tsc2-/-, p53-/-) Cells (AID 2666); conditions: at 38.3 µM (top of the series);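 further: percent of cells scored positive for phospho-rpS6 Ser235/236 immunostaining by imaging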
Summary of the method: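 Inhibition of rpS6 phosphorylation is measured by immunofluorescence imaging in empty-vector Tsc2-/-, p53-/- mouse embryonic fibroblasts after 24 hrs compound exposure at 37 degree Celsius. Results are reported as % positive cells per well.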

[11] = High Content Imaging Cell-Based qHTS for Inhibitors of the mTORC1 Signaling Pathway in MEF Cells (AID 2667);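 further: Tsc2-/- p53-/- MEFs stably re-expressing wild-type Tsc2 exposed 24 h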
Summary of the method: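 Fixed-cell imaging of phospho-S6 (Ser235/236, Alexa-488) after 24 hrs of compound treatment at 37 degree Celsius. Signal was normalized to Hoechst, and thresholds from the highest and lowest wells split cells into % active versus % non-active.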

[12] = Validation screen for small molecules that induce DNA re-replication in MCF 10A normal breast cells (AID 463097); further: potency means the concentration at half of the fitted maximal effect; nearly all actives have a fitted effect of over 60% in size
Summary of the method: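 DNA re-replication was detected as a rise in nuclei with elevated Hoechst fluorescence after a 48 hr compound exposure of MCF 10A cells at 37 C.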

[13] = biological target: Ubiquitin carboxyl-terminal hydrolase 2 (Homo sapiens) (UniProt O75604); test: qHTS Validation Assay for Inhibitors of Ubiquitin-specific Protease USP2a Using CHOP2 as the Reporter (AID 463106)
Chain of Ubiquitin carboxyl-terminal hydrolase 2 (Homo sapiens) (O75604 whole entry, looked up): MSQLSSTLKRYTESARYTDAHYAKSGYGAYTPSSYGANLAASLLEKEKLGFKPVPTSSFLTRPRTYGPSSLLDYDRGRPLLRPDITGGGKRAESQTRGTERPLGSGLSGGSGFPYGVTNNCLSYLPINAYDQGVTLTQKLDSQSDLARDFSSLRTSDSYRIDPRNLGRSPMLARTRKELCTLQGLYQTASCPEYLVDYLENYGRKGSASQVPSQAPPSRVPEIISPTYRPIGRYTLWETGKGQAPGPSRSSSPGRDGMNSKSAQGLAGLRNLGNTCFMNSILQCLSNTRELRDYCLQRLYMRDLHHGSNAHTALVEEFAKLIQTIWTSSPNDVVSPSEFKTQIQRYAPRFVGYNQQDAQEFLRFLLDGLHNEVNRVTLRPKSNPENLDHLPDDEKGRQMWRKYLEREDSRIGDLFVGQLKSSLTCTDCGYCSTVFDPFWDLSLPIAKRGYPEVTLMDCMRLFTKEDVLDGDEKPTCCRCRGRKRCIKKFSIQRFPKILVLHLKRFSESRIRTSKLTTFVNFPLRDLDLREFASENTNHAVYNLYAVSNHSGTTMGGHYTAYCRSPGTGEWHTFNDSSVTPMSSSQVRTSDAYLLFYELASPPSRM
Summary of the method: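 Inhibition is expressed relative to NEM as the full-inhibition control, with concentration-response curves classed by fit quality, magnitude and activity. Enzyme (USP2 core, 10nM) meets 25nM Ub-CHOP2 after compound preincubation; readings are taken at 60min.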

[14] = biological target: DNA polymerase III PolC-type (Bacillus subtilis (strain 168)) (UniProt P13267); test: qHTS Validation Assay for the Inhibitors of DNA Replication in Gram-Positive Bacteria (AID 485295);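 further: reconstituted holoenzyme with PolC plus beta clamp SSB and primase; PicoGreen fluorescence of double-stranded DNA made on primed circular M13 template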
Chain of DNA polymerase III PolC-type (Bacillus subtilis (strain 168)) (P13267 whole entry, looked up): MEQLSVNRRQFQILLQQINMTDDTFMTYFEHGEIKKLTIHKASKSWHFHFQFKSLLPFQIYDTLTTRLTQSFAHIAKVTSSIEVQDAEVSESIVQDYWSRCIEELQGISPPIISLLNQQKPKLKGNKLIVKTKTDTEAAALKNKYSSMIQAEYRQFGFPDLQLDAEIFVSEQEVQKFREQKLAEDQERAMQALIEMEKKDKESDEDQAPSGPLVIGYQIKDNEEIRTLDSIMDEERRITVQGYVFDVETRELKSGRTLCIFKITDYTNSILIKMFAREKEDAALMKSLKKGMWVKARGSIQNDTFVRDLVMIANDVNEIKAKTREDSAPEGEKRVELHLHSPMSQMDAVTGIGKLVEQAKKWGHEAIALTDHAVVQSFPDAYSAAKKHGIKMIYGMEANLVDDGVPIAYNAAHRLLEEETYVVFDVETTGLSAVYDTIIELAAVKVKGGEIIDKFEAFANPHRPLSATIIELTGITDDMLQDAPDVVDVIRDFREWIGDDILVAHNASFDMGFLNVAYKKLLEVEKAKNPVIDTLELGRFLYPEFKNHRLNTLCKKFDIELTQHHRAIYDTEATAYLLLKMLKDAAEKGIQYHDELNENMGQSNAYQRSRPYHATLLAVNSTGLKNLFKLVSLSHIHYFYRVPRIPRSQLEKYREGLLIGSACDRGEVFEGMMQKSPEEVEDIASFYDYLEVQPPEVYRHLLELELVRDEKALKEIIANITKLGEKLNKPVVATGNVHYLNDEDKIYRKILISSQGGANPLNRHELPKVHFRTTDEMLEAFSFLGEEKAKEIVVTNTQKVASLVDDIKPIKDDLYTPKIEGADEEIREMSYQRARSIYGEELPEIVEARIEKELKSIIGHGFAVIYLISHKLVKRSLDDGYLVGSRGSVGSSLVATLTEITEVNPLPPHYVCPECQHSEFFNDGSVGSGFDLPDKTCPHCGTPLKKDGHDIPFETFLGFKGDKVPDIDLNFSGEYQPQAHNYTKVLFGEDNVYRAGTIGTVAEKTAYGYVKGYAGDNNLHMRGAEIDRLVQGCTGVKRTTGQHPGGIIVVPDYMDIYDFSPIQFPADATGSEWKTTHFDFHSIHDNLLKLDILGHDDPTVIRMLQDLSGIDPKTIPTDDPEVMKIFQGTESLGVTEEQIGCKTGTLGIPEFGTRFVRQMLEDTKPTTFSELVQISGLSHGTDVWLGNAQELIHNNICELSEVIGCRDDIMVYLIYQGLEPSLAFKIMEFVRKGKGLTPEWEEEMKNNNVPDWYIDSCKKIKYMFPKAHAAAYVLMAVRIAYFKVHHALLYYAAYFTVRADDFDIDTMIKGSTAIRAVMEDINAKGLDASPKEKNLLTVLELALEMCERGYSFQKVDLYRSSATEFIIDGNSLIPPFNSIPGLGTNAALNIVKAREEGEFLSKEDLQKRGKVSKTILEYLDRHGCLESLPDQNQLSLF
Summary of the method: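 Primed replication of single-stranded M13Gori by a four-protein B. subtilis holoenzyme is measured at room temperature. Double-stranded product is quantified by PicoGreen fluorescence after an EDTA stop; inhibition is scaled between DMSO and EDTA controls.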

[15] = biological target: Tumor susceptibility gene 101 protein (Homo sapiens) (UniProt Q99816); test: qHTS Validation Assay for Iinhibitors of HIV-1 Budding by Blocking the Interaction of PTAP/TSG101 (AID 485342; calls by dose curve)
Summary of the method: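 Fluorescence anisotropy measured PTAP-Tsg101 interaction. Final concentrations were 10 uM protein domain and 50 nM labeled peptide, equilibrated 20 min at room temperature.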

[16] = biological target: Beta-2 adrenergic receptor (Homo sapiens) (UniProt P07550); test: qHTS validation assay of beta-arrestin-biased ligands of beta2-adrenergic receptor (AID 485366)
Summary of the method: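 Screening used a titration range of up to 46 microM in a beta-arrestin recruitment Tango luciferase assay. Cells in 1% FBS medium were treated 18 hr at 37 degrees C, and luminescence was normalized to %Activity.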

[17] = biological target: Thioredoxin reductase 1, cytoplasmic (Rattus norvegicus) (UniProt O89049); test: qHTS Assay for Inhibitors of Mammalian Selenoprotein Thioredoxin Reductase 1 (TrxR1) (AID 488773); conditions: Potency: inhibition;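 further: drop in NADPH fluorescence over an 8 min run after selenite addition; nearly all actives have a fitted effect of over 40% in size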
Chain of Thioredoxin reductase 1, cytoplasmic (Rattus norvegicus) (O89049 whole entry, looked up): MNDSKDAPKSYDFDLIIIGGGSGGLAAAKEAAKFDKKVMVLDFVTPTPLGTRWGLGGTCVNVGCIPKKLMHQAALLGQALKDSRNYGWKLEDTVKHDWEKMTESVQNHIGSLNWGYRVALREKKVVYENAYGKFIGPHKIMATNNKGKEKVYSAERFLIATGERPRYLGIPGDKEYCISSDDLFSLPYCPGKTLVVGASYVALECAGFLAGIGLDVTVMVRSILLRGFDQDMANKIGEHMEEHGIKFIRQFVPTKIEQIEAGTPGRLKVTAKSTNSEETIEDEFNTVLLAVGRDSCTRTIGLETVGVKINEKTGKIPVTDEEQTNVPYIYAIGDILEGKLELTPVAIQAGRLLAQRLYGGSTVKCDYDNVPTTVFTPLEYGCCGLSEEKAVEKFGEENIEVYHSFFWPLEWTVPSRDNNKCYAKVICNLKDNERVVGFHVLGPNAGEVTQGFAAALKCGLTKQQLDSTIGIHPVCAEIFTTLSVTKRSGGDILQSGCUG
Summary of the method: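 Inhibition is scored from the loss of NADPH fluorescence between first and last reads of an 8-min kinetic run. Selenite (400 uM) was the substrate, added after 15 min compound preincubation at room temperature.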

[18] = biological target: Flap endonuclease 1 (Homo sapiens) (UniProt P39748); test: qHTS Validation Assay for the Inhibitors of Human Flap endonuclease 1 (FEN1) (AID 488816); further: potency means the concentration at half of the fitted maximal effect
Summary of the method: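 Steps: add FEN1 (10 nM reagent) or buffer only; pin compounds; hold 15 min at room temperature; start with substrate, 50 nM final; read at 0 and 15 min; correct, normalize and fit a four-parameter Hill curve.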

[19] = biological target: M-phase phosphoprotein 8 (Homo sapiens) (UniProt Q99549); test: qHTS Validation Assay for Inhibitors for MPP8 Chromodomain Interactions with Methylated Histone Tails (AID 488949); further: potency means the concentration at half of the fitted maximal effect; nearly all actives have a fitted effect of over 55% in size
Chain of M-phase phosphoprotein 8 (Homo sapiens) (Q99549 whole entry, looked up): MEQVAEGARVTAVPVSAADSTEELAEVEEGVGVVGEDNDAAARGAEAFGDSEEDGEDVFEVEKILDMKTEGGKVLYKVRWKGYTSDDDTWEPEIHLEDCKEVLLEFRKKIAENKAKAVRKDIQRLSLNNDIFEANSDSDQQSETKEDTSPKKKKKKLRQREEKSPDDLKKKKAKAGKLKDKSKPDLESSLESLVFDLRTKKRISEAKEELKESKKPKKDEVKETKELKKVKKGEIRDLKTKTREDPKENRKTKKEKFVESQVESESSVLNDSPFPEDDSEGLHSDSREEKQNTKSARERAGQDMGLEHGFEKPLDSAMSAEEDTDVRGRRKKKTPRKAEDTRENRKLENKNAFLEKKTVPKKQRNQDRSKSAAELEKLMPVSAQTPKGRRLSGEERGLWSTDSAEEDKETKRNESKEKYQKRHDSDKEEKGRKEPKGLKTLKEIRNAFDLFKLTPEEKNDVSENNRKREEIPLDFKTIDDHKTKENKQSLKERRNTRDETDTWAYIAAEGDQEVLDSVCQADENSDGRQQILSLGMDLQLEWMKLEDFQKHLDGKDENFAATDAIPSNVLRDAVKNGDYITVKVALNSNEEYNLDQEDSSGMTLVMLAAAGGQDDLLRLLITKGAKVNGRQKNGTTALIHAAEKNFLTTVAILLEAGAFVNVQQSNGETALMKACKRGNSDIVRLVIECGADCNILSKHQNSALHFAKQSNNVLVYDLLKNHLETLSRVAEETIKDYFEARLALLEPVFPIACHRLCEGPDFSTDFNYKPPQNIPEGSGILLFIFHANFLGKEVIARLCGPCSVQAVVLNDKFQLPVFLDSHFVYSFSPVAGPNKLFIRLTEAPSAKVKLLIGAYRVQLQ
Summary of the method: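 Disruption of the preformed MPP8–trimethyl-H3K9 peptide complex (both 50 nM, 30 min, RT) is measured after 30 min compound exposure, using AlphaScreen proximity beads; aurintricarboxylic acid titration serves as plate control.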

[20] = biological target: Chromobox protein homolog 1 (Homo sapiens) (UniProt P83916); test: qHTS Validation Assay for Inhibitors of HP1-beta Chromodomain Interactions with Methylated Histone Tails (AID 488953); further: potency means the concentration at half of the fitted maximal effect; nearly all actives have a fitted effect of over 50% in size
Chain of Chromobox protein homolog 1 (Homo sapiens) (P83916 whole entry, looked up): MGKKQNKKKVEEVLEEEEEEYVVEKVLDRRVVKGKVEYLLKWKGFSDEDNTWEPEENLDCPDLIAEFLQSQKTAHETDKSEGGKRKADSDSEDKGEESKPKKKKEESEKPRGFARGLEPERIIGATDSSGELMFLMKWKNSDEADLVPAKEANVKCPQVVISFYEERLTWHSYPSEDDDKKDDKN
Summary of the method: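 AlphaScreen proximity readout: streptavidin donor and Ni-chelate acceptor beads, 10 ug/mL final, 30 min dark, RT. Complex of 50 nM HP1-beta and 50 nM b-H3(1-18)K9me3 formed 30 min, then compound-treated 30 min; PBS pH 7.4/0.01% Tween-20.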

[21] = biological target: Methanococcus maripaludis chaperonin (MmCpn) (UniProt Q6LX38); test: High-Throughput Screening for Modulators of Cytosolic Chaperonin Activity: MmCpn Primary Screen (AID 488978);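 further: 50 nM MmCpn enzyme hydrolysing 30 µM ATP at 37 °C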
Summary of the method: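 Measures ATPase turnover of the M. maripaludis chaperonin (50 nM final) against 30 uM ATP over 10 min at 37C, with compound added 5 min beforehand at room temperature. ADP is quantified by HTRF immunodetection.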

[22] = biological target: Transient receptor potential cation channel subfamily V member 1 (Homo sapiens) (UniProt Q8NER1); test: HTS Assay for Compounds that Act as Enhancers of the Vanilloid Receptor 1 (AID 488979)
Chain of Transient receptor potential cation channel subfamily V member 1 (Homo sapiens) (Q8NER1 whole entry, looked up): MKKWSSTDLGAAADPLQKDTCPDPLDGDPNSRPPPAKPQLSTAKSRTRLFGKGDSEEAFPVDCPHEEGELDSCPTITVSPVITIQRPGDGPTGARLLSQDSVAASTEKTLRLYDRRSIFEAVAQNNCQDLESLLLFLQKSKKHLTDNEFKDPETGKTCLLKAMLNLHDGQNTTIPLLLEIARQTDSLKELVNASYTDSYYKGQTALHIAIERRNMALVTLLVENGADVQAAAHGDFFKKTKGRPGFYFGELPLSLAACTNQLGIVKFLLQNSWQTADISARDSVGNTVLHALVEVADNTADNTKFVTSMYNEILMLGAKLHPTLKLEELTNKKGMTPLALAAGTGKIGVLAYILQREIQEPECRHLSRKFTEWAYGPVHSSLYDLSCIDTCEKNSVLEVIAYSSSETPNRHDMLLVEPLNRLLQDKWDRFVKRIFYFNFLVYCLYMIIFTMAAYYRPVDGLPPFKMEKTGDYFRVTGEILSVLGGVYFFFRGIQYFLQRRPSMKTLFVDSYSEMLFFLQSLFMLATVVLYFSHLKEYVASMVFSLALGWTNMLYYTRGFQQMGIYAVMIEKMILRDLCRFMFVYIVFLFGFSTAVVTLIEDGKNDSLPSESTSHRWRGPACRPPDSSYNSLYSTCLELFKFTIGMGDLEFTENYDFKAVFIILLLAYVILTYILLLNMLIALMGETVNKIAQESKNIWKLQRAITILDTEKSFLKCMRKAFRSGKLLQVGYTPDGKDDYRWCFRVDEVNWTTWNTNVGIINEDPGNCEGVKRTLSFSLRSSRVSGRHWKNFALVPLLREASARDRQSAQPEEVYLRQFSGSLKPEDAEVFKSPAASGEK
Summary of the method: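 TRPV1-expressing cells loaded with Fluo-8 calcium dye; compounds added and calcium influx read kinetically for 3 min (agonist phase), then capsaicin at EC20 added and read 2 min more for enhancement. Fluorescence ex 480/em 520 nm.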

Measured: Potency

N#C/C(=C\c1ccc(O)c(O)c1)C(=O)Nc1ccccc1
active: [2] 8.91 µM | [3] 14.1 µM | [4] 12.6 µM | [5] 10 µM | [6] 12.6 µM | [7] 7.94 µM | [12] 12.6 µM | [18] 18.9 µM | [19] 12.6 µM and 10.6 µM | [20] 12.6 µM
inactive: all other assays above
